Reference: the supplement of paper PMC11732987, “Enantioselective OTUD7B fragment discovery through chemoproteomics screening and high-throughput optimisation” (Communications Chemistry, 2025)

Columns and labels:
Assay in all cases: log2 ratio of Biotin-Ahx-Ub-VS probe labelling (fragment/DMSO); higher = less target engagement (more negative = stronger competition), active = hit call of the paper (q ≤ 0.05, log2 ratio ≤ -1)
Settings in all cases: compound concentration: 200 uM; treatment time: 3 h
[1] = molecular target: T1, ALG13 (UniProt Q9NP73)
T1 sequence (whole entry): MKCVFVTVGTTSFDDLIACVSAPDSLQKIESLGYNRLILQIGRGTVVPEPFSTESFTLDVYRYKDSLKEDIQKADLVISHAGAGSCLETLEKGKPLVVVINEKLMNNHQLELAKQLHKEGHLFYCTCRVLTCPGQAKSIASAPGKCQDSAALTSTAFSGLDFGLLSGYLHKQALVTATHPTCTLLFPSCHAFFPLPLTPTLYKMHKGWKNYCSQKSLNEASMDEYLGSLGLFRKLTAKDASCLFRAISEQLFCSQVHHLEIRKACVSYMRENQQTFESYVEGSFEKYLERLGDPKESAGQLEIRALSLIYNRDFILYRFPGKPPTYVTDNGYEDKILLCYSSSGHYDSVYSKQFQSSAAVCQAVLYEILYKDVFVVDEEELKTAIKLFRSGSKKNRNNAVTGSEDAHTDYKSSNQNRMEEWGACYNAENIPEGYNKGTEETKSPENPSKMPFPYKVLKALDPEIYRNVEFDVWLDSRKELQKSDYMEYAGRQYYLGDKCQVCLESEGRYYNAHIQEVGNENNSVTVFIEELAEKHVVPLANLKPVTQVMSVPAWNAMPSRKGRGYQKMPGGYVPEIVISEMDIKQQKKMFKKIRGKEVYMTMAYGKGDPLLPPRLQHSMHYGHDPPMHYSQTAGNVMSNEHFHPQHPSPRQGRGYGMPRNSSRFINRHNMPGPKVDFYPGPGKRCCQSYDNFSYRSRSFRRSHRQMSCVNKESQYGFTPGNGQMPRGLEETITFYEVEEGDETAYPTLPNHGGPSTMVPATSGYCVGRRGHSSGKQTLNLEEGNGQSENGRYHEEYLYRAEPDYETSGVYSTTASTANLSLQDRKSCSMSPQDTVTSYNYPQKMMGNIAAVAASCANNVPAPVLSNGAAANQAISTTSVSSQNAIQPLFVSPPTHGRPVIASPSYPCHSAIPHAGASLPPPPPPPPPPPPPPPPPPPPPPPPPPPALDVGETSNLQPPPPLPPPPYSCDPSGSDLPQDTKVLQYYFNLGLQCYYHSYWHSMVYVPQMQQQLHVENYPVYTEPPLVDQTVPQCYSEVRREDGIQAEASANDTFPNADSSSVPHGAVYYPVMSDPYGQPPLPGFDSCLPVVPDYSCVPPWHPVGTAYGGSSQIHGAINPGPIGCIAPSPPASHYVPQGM
Method in brief: (§1)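 HEK293T lysate (495 µg per sample, in Tris/CHAPS/IGEPAL buffer with protease inhibitors) was exposed in triplicate for 3 h to fragment at 200 µM or to vehicle, then to Biotin-Ahx-Ub-VS at 0.5 µM final for 1 h. Labelled DUBs were enriched on NeutrAvidin, digested with LysC and trypsin, and analysed by diaPASEF LC-MS/MS. Spectronaut label-free quantities were normalised to the global median, and values are average log2 ratios of fragment over vehicle from an unpaired t-test. Only proteins with ≥2 unique peptides were used.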

[2] = molecular target: ATXN3 (UniProt P54252)
Chain of ATXN3 (P54252 whole entry): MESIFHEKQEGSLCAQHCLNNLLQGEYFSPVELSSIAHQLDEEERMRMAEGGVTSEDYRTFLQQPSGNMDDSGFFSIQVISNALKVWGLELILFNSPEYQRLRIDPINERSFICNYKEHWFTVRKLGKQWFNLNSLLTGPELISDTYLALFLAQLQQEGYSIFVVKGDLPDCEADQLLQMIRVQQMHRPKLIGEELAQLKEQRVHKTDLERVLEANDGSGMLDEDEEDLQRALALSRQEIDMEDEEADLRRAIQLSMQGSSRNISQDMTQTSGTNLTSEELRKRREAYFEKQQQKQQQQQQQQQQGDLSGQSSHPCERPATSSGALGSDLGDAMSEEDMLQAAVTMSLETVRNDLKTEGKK
Method in brief: as §1

[3] = molecular target: T2, BAP1 (UniProt Q92560)
T2 sequence (whole entry): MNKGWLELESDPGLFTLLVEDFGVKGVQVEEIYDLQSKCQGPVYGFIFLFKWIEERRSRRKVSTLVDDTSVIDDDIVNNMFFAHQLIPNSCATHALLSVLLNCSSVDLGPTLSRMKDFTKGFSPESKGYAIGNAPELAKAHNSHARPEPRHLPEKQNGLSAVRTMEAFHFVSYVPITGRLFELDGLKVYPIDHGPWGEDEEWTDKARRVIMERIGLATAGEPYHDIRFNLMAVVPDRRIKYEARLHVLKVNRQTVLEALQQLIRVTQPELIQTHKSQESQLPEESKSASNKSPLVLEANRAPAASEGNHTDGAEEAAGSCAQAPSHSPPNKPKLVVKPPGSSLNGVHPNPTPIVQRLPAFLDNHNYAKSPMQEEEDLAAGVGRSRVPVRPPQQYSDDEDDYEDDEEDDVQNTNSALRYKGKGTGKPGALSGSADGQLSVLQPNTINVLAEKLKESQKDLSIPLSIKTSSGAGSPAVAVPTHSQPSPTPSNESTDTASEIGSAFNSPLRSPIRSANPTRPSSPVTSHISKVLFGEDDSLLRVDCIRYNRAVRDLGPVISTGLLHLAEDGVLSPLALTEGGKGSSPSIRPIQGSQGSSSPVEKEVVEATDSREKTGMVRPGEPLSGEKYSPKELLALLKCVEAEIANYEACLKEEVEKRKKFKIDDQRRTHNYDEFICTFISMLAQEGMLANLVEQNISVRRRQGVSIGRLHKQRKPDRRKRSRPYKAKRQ
Method in brief: as §1

[4] = molecular target: EIF3F (UniProt O00303)
Chain of EIF3F (O00303 whole entry): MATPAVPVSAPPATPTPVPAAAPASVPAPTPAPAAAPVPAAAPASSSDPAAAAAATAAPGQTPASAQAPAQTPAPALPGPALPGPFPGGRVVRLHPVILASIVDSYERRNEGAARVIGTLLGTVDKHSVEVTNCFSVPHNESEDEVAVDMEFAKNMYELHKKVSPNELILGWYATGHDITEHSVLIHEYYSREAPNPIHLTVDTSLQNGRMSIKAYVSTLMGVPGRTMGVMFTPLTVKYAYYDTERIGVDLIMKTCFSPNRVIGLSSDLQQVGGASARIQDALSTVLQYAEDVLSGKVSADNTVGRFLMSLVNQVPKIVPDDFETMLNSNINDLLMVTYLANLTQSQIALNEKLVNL
Method in brief: as §1

[5] = molecular target: EIF3H (UniProt O15372)
Chain of EIF3H (O15372 whole entry): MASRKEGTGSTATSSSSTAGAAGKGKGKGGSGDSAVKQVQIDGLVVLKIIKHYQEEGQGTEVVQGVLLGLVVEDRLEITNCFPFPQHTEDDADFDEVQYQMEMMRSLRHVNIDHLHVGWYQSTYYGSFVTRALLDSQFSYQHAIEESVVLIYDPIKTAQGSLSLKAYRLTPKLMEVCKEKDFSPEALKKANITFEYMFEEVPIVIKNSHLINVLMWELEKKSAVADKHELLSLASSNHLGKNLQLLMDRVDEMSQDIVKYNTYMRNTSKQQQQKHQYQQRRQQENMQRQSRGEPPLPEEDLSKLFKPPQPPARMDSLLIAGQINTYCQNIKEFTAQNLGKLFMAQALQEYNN
Method in brief: as §1

[6] = molecular target: T3, FAM105A (UniProt Q9NUU6)
T3 sequence (whole entry): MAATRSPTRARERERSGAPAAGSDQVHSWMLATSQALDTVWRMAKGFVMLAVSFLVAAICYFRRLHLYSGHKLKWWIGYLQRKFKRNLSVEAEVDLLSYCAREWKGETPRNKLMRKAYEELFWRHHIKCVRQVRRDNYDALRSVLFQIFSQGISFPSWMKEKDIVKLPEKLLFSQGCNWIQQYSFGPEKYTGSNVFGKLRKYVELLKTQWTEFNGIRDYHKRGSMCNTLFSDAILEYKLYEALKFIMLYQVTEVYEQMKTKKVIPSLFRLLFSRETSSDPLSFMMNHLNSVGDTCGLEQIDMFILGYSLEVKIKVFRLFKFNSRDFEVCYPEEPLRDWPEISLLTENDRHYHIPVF
Method in brief: as §1

[7] = molecular target: OTUB1 (UniProt Q96FW1)
Chain of OTUB1 (Q96FW1 whole entry): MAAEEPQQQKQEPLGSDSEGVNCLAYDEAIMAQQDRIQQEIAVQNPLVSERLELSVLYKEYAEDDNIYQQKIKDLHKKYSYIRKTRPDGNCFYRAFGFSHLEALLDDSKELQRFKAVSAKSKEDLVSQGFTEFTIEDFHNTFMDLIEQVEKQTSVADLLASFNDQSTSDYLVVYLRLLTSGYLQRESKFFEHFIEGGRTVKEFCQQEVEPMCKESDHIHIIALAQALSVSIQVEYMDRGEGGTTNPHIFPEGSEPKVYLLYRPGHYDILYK
Method in brief: as §1

[8] = molecular target: T4, OTUD4 (UniProt Q01804)
T4 sequence (whole entry): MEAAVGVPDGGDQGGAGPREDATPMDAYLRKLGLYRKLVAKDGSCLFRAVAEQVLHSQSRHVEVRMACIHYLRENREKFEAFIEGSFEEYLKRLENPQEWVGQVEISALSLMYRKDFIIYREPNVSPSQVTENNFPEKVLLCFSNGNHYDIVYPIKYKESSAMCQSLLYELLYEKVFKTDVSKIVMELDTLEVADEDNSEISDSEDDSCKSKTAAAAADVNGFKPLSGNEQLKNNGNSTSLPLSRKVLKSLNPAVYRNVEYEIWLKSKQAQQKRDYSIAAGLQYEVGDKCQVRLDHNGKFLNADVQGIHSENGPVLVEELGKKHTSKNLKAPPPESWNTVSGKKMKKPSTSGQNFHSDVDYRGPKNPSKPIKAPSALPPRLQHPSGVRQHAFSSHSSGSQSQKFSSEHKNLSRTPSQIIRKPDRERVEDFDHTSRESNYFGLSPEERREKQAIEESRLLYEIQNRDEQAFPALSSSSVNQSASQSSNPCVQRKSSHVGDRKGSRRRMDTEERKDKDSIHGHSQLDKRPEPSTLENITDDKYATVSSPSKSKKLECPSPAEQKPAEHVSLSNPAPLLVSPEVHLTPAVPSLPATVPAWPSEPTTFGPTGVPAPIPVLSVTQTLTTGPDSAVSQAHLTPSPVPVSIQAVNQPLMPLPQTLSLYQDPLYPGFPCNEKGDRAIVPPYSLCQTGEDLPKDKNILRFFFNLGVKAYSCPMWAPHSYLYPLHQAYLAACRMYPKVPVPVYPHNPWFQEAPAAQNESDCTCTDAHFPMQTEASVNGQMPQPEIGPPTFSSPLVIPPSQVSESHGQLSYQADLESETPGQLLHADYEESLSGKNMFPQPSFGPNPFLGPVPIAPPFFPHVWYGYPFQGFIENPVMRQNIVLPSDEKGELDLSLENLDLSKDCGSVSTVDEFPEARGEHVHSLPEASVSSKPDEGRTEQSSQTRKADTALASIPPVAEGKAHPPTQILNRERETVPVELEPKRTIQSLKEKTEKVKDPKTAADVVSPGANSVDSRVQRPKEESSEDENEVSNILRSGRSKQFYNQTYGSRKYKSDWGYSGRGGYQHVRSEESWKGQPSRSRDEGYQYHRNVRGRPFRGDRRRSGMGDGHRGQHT
Method in brief: as §1

[9] = molecular target: T5, OTUD5 (UniProt Q96G74)
T5 sequence (whole entry): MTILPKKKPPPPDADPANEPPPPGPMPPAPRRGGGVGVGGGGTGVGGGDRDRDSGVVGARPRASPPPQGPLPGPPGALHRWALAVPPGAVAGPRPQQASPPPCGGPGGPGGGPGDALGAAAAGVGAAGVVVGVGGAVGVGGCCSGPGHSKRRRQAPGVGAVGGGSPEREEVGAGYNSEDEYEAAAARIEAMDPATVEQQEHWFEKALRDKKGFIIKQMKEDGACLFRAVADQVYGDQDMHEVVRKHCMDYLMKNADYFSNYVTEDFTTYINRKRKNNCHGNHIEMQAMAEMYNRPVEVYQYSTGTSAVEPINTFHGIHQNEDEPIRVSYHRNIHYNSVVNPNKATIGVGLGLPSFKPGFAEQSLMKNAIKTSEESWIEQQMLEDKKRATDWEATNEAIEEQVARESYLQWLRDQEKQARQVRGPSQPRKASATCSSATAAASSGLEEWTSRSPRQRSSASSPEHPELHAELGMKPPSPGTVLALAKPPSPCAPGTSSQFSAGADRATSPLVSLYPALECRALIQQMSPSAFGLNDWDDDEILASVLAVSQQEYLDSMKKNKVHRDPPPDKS
Method in brief: as §1

Measured: log2 ratio of Biotin-Ahx-Ub-VS probe labelling

COc1cc(Cl)c(C)cc1NC(=O)CCl
inactive: [1] -0.216 | [2] -0.37 | [4] 0.0292 | [5] -0.06 | [6] 0.159 | [7] -0.0736 | [8] -0.51 | [9] -0.644
active: [3] -2.01
